About 2,000 (36%) of roughly 5,500 compounds were called active. Roughly 18% stayed inconclusive and do not appear here. Rule as the data show it: active = normalized growth mostly below about 0.91 (no sharp cut-off); inconclusive = no clear call, values can overlap the other calls; inactive = mostly above about 0.92. Some of the results follow.
Assay: chemical genetic growth profiling, strain panel (AID 1159580);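 also: tested at 20 µM; growth read once vehicle control cultures reached saturation at 30 °C; 1 = growth at the plate median or of vehicle wells; lower values mean less growth of the strain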
Details: S. cerevisiae deletion strains, growth OD

Measured: normalized growth

NC(=S)N/N=C1/CCCc2ccccc21
inactive: locus YAR019C, strain CDC15, hits give low values 0.923 | locus YBL105C, strain PKC1, hits give low values 0.944 | locus YBR135W, strain CKS1, hits give low values 0.939 | locus YBR136W, strain MEC1, hits give low values 0.909 | locus YBR160W, strain CDC28, hits give low values 0.905 | locus YDL017W, strain CDC7, hits give low values 0.921 | locus YDL028C, strain MPS1, hits give low values 0.924 | locus YDL101C, strain DUN1, hits give low values 0.921 | locus YDL108W, strain KIN28, hits give low values 0.906 | locus YDL214C, strain PRR2, hits give low values 0.805 | locus YDR054C, strain cdc34, hits give low values 0.885 | locus YDR477W, strain SNF1, hits give low values 0.748 | locus YER123W, strain YCK3, hits give low values 0.891 | locus YER133W, strain GLC7, hits give low values 0.802 | locus YFL009W, strain cdc4, hits give low values 0.92 | locus YFL029C, strain CAK1, hits give low values 0.921 | locus YFR003C, strain YPI1, hits give low values 0.913 | locus YFR019W, strain FAB1, hits give low values 0.925 | locus YGR040W, strain KSS1, hits give low values 0.805 | locus YGR052W, strain FMP48, hits give low values 0.746 | locus YGR092W, strain DBF2, hits give low values 0.814 | locus YHR079C, strain IRE1, hits give low values 0.954 | locus YHR082C, strain KSP1, hits give low values 0.935 | locus YHR205W, strain SCH9, hits give low values 0.993 | locus YIL147C, strain SLN1, hits give low values 0.91 | locus YJL095W, strain BCK1, hits give low values 0.934 | locus YJL128C, strain PBS2, hits give low values 0.966 | locus YJL157C, strain FAR1, hits give low values 0.749 | locus YJR066W, strain TOR1 (second series), hits give low values 0.824 | locus YJR066W, strain TOR1, hits give low values 0.765 | locus YKL067W, strain YNK1, hits give low values 0.796 | locus YKL101W, strain HSL1, hits give low values 0.822 | locus YKL193C, strain SDS22, hits give low values 0.922 | locus YLR113W, strain HOG1, hits give low values 1 | locus YLR133W, strain CKI1, hits give low values 0.796 | locus YML070W, strain DAK1, hits give low values 0.914 | locus YMR001C, strain CDC5, hits give low values 0.939 | locus YMR205C, strain PFK2 (second series), hits give low values 0.759 | locus YNL006W, strain LST8, hits give low values 0.978 | locus YNL020C, strain ARK1, hits give low values 0.802 | locus YNL161W, strain CBK1, hits give low values 0.955 | locus YNL183C, strain NPR1, hits give low values 0.735 | locus YNL222W, strain SSU72, hits give low values 0.956 | locus YNL307C, strain MCK1 (second series), hits give low values 0.695 | locus YOL078W, strain AVO1, hits give low values 0.925 | locus YOL136C, strain PFK27, hits give low values 0.922 | locus YOR061W, strain CKA2, hits give low values 0.902 | locus YOR231W, strain MKK1, hits give low values 0.912 | locus YOR329C, strain SCD5, hits give low values 0.965 | locus YPL031C, strain PHO85, hits give low values 0.788 | locus YPL153C, strain RAD53, hits give low values 0.837 | locus YPL204W, strain HRR25, hits give low values 0.872 | locus YPL209C, strain IPL1, hits give low values 0.934 | locus YPL256C, strain CLN2, hits give low values 0.999 | locus YPR025C, strain CCL1, hits give low values 0.937 | locus YPR106W, strain ISR1, hits give low values 0.913 | locus YPR111W, strain DBF20, hits give low values 0.874 | strain NNK1, hits give low values 0.908 | strain TSCII, hits give low values 0.93
active: locus YDR052C, strain DBF4, hits give low values 0.884 | locus YDR226W, strain ADK1, hits give low values 0.866 | locus YFR028C, strain CDC14, hits give low values 0.834 | locus YHR030C, strain SLT2, hits give low values 0.805 | locus YJR016C, strain ILV3, hits give low values 0.896 | locus YKL048C, strain ELM1, hits give low values 0.781 | locus YKL203C, strain TOR2, hits give low values 0.589 | locus YLR403W, strain SFP1, hits give low values 0.659 | locus YNL207W, strain RIO2, hits give low values 0.858 | locus YOR119C, strain RIO1, hits give low values 0.573

Reference: PubChem BioAssay AID1159580 (chemical genetic matrix, 2015)
